According to ChEMBL document CHEMBL5606460, “ASAP - DENV-2 NS2B-NS3 protease fluorescence single point” (2024):
In all, about 2,000 compounds went through this assay and about 110 (5.5%) showed an effect of 50% or more. Only a selection was taken, and strong results are over-represented in it overall.

Target: Genome polyprotein (dengue virus type 2) (UniProt P29990)
[1] = Thailand/16681/1984, Concentration 25.0 uM, Number of replicates 1.0

**Q.** Which inhibition (Thailand/16681/1984, Concentration 49.5 uM, Number of replicates 2.0, Standard deviation 3.6499634215033607 %) does the source give for Cn1cc(NC(=O)c2ccccc2C(F)(F)F)c(-c2ccc(F)nc2)n1 here?
**A.** Its inhibition is -3.01%.

**Q.** What about the inhibition (Thailand/16681/1984, Concentration 99.01 uM, Number of replicates 2.0, Standard deviation 1.5811035342397435 %) of the same molecule?
**A.** The inhibition was -2.37%.

**Q.** And the inhibition (Thailand/16681/1984, Concentration 198.0 uM, Number of replicates 2.0, Standard deviation 0.8634737807980869 %)?
**A.** The inhibition was -2.26%.

**Q.** With O=Cc1ccc(N2CCC(C(=O)Nc3c(Cl)cncc3Cl)CC2)cc1 as the molecule, how does the inhibition [1] read?
**A.** The inhibition was 12.4%.

**Q.** Cc1cc(CO)c2cccc(Cc3ccccc3C(=O)NCC(N)=O)c2n1 was tested. Which inhibition (Thailand/16681/1984, Concentration 49.95 uM, Number of replicates 2.0, Standard deviation 0.5253345885233084 %) did it give?
**A.** Its inhibition is 1.79%.

**Q.** And the inhibition (Thailand/16681/1984, Concentration 99.9 uM, Number of replicates 2.0, Standard deviation 0.6122918820772879 %)?
**A.** Its inhibition is 9.88%.

**Q.** What does the source list for Cc1cc(CO)c2cccc(Cc3ccccc3C(=O)NC[C@H](C)O)c2n1?
**A.** inhibition (Thailand/16681/1984, Concentration 49.95 uM, Number of replicates 2.0, Standard deviation 0.37872955767016525 %): -3.03%; inhibition (Thailand/16681/1984, Concentration 99.9 uM, Number of replicates 2.0, Standard deviation 0.20409716758521712 %): 0.577%

**Q.** How did the inhibition (Thailand/16681/1984, Concentration 49.95 uM, Number of replicates 2.0, Standard deviation 0.5174294413229081 %) turn out when Cc1cc(CO)c2cccc(Cc3cccc(C(=O)NCC(N)=O)c3)c2n1 was run?
**A.** Its inhibition is 2.44%.

**Q.** What about the inhibition (Thailand/16681/1984, Concentration 99.9 uM, Number of replicates 2.0, Standard deviation 1.3216010889796208 %) of the same molecule?
**A.** The inhibition was 17.6%.

**Q.** For Cc1cc(CO)c2cccc(Cc3ccccc3C(=O)NCC(=O)O)c2n1, which inhibition (Thailand/16681/1984, Concentration 49.95 uM, Number of replicates 2.0, Standard deviation 0.8422599232434016 %) is on record?
**A.** Its inhibition is 38.5%.

**Q.** What about the inhibition (Thailand/16681/1984, Concentration 99.9 uM, Number of replicates 2.0, Standard deviation 0.5627042603428867 %) of the same molecule?
**A.** The inhibition was 64.9%.

**Q.** How did the inhibition (Thailand/16681/1984, Concentration 49.95 uM, Number of replicates 2.0, Standard deviation 0.8336363408632846 %) turn out when Cc1cc(CO)c2cccc(Cc3cccc(C(=O)NCC(=O)O)c3)c2n1 was run?
**A.** The inhibition was 63.2%.

**Q.** What about the inhibition (Thailand/16681/1984, Concentration 99.9 uM, Number of replicates 2.0, Standard deviation 0.025873444538655716 %) of the same molecule?
**A.** The inhibition was 79.2%.

**Q.** For Cc1cc(CO)c2cccc(Cc3cccc(C(=O)NC[C@H](C)O)c3)c2n1, which inhibition (Thailand/16681/1984, Concentration 49.95 uM, Number of replicates 2.0, Standard deviation 1.3417230059830858 %) is on record?
**A.** The inhibition was -6.96%.

**Q.** And the inhibition (Thailand/16681/1984, Concentration 99.9 uM, Number of replicates 2.0, Standard deviation 0.8544771145149516 %)?
**A.** Its inhibition is -2.86%.

**Q.** O=Cc1ccc(N2CCC(C(=O)N3CCc4ccc([N+](=O)[O-])cc4C3)CC2)cc1 was tested. Which inhibition [1] did it give?
**A.** Its inhibition is 16.6%.

**Q.** Which inhibition [1] does the source give for O=Cc1ccc(N2CCC(C(=O)NCC3CCC(C(F)(F)F)CC3)CC2)cc1 (stereo not drawn) here?
**A.** Its inhibition is 12.8%.

**Q.** Cc1cc(C)nc(CCNC(=O)C2CCN(c3ccc(C=O)cc3)CC2)n1 was tested. Which inhibition [1] did it give?
**A.** Its inhibition is 10.6%.

**Q.** What does the source list for C[C@@H](CNc1cc(Cl)cc(C(=O)NC(C)(C)CO)c1)c1ccc(F)cc1?
**A.** inhibition (Thailand/16681/1984, Concentration 49.5 uM, Number of replicates 2.0, Standard deviation 1.7964155145983758 %): -4.87%; inhibition (Thailand/16681/1984, Concentration 99.01 uM, Number of replicates 2.0, Standard deviation 2.367041527999976 %): -8.66%

**Q.** O=Cc1ccc(N2CCC(C(=O)NCc3ccc(Br)cn3)CC2)cc1 was tested. Which inhibition [1] did it give?
**A.** The inhibition was 13.7%.

**Q.** Cc1cc(CO)c2cccc(NC(=O)[C@@H]3CCCC[C@H]3C(=O)O)c2n1 was tested. Which inhibition (Thailand/16681/1984, Concentration 49.95 uM, Number of replicates 2.0, Standard deviation 1.6403651221128503 %) did it give?
**A.** The inhibition was 4.53%.

**Q.** And the inhibition (Thailand/16681/1984, Concentration 99.9 uM, Number of replicates 2.0, Standard deviation 0.7343808497949172 %)?
**A.** Its inhibition is 11.1%.

**Q.** What does the source list for Cc1cc(CO)c2cccc(NC(=O)[C@H]3CCNC3)c2n1?
**A.** inhibition (Thailand/16681/1984, Concentration 49.95 uM, Number of replicates 2.0, Standard deviation 1.8979597481282788 %): -0.539%; inhibition (Thailand/16681/1984, Concentration 99.9 uM, Number of replicates 2.0, Standard deviation 1.976292784952565 %): 2.99%

**Q.** What does the source list for Cc1cc(CO)c2cccc(NC(=O)C3CCC(N)CC3)c2n1 (stereo not drawn)?
**A.** inhibition (Thailand/16681/1984, Concentration 49.95 uM, Number of replicates 2.0, Standard deviation 0.3430335372049546 %): 80.8%; inhibition (Thailand/16681/1984, Concentration 99.9 uM, Number of replicates 2.0, Standard deviation 0.009052468710563864 %): 98.8%

**Q.** With Cc1cc(CO)c2cccc(NC(=O)C3CNC3)c2n1 as the molecule, how does the inhibition (Thailand/16681/1984, Concentration 99.9 uM, Number of replicates 2.0, Standard deviation 1.2849235527062883 %) read?
**A.** Its inhibition is -8.19%.

**Q.** Which results are given for Cc1cc(CO)c2cccc(NC(=O)CNC3CC3)c2n1?
**A.** inhibition (Thailand/16681/1984, Concentration 49.95 uM, Number of replicates 2.0, Standard deviation 1.6119901778213759 %): 15.9%; inhibition (Thailand/16681/1984, Concentration 99.9 uM, Number of replicates 2.0, Standard deviation 1.4451149573517064 %): 30.7%

**Q.** Which inhibition (Thailand/16681/1984, Concentration 49.95 uM, Number of replicates 2.0, Standard deviation 0.3514210972334106 %) does the source give for Cc1cc(CO)c2cccc(NC(=O)C3CC(N)C3)c2n1 (stereo not drawn) here?
**A.** Its inhibition is 31.4%.

**Q.** And the inhibition (Thailand/16681/1984, Concentration 99.9 uM, Number of replicates 2.0, Standard deviation 0.19619256829384746 %)?
**A.** The inhibition was 78.8%.

**Q.** Cc1cc(CO)c2cccc(NC(=O)C3CCC(CN)CC3)c2n1 (stereo not drawn) was tested. Which inhibition (Thailand/16681/1984, Concentration 49.95 uM, Number of replicates 2.0, Standard deviation 1.7984525560806044 %) did it give?
**A.** The inhibition was 96%.

**Q.** What about the inhibition (Thailand/16681/1984, Concentration 99.9 uM, Number of replicates 2.0, Standard deviation 0.012834221133749364 %) of the same molecule?
**A.** Its inhibition is 98.2%.

**Q.** With Cc1cc(CO)c2cccc(NC(=O)[C@@H]3CCCC[C@H]3N)c2n1 as the molecule, how does the inhibition (Thailand/16681/1984, Concentration 49.95 uM, Number of replicates 2.0, Standard deviation 4.042326157041073 %) read?
**A.** Its inhibition is -9.54%.

**Q.** With Cc1cc(CO)c2cccc(NC(=O)C3CCN(C)CC3)c2n1 as the molecule, how does the inhibition (Thailand/16681/1984, Concentration 99.9 uM, Number of replicates 2.0, Standard deviation 2.5723142976307076 %) read?
**A.** The inhibition was 0.725%.

**Q.** Which inhibition (Thailand/16681/1984, Concentration 49.95 uM, Number of replicates 2.0, Standard deviation 1.684279261738791 %) does the source give for Cc1cc(CO)c2cccc(NC(=O)[C@@H]3CC(=O)CCN3)c2n1 here?
**A.** The inhibition was 1.29%.

**Q.** And the inhibition (Thailand/16681/1984, Concentration 99.9 uM, Number of replicates 2.0, Standard deviation 1.6842793565692 %)?
**A.** The inhibition was -1.57%.

**Q.** How did the inhibition [1] turn out when CN(CCc1ccccc1F)C(=O)C1CCN(c2ccc(C=O)cc2)CC1 was run?
**A.** Its inhibition is 13.4%.

**Q.** How did the inhibition [1] turn out when O=Cc1ccc(N2CCC(C(=O)Nc3ccc([N+](=O)[O-])c4ccccc34)CC2)cc1 was run?
**A.** Its inhibition is 13.5%.

**Q.** CN(Cc1nc2ccsc2c(=O)[nH]1)C(=O)C1CCN(c2ccc(C=O)cc2)CC1 was tested. Which inhibition [1] did it give?
**A.** Its inhibition is 11.8%.

**Q.** For O=Cc1ccc(N2CCC(C(=O)N[C@H](c3ccccc3)C(F)(F)F)CC2)cc1, which inhibition [1] is on record?
**A.** Its inhibition is 13.1%.
